IL-1B inflam inh: qHTS for Inhibitors of Inflammasome Signaling: IL-1-beta AlphaLISA Primary Screen | THP-1 LPS/ATP IL-1B secretion, AlphaLISA, 16 h; stronger effect = lower value | activity change, % at 57.5 µM | AID 743279, 2014 | actives 4.7% (n = 360,000); in the data active = activity change below about -50%; inconclusive = mostly about -30% to -49%
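Secreted IL-1B measured by AlphaLISA bead assay after 16 h compound exposure of THP-1 cells; compounds (final up to 57.5 uM) added 1 h before LPS (250 ng/mL) and ATP (1.25 mM) stimulation; lower signal means less secretion.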
HT1080 IDH1KD tx: qHTS for induction of synthetic lethality in tumor cells producing 2HG: qHTS for the HT-1080-IDH1KD cell line | Potency, µM (top dose mostly 46.1 µM), hits mostly cytotoxic | AID 686971, 2013 | HT-1080 IDH1 knockdown viability, ATP luminescence, 48 h | actives 2% (n = 360,000)
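IDH1KD HT-1080 cells, 750/well, RPMI + 5% FBS; compound pinned after 2 h settling; 48 h, 37 °C; CellTiter-Glo luminescence; % activity normalised to DMSO and no-cell wells; curves fitted, classed by r2 and efficacy.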
DT40 TDP1 no CPT: qHTS for Inhibitors of human tyrosyl-DNA phosphodiesterase 1 (TDP1): qHTS in cells in absence of CPT. DT40 Tdp1-/- hTDP1 cells, no CPT, ATP luminescence, 48 h. Potency, µM (titrated, usually from 46.2 µM), usual class: inhibitors. actives 15% (n = 420,000). AID 686978, 2013; also: nearly all actives have a fitted effect of over 55% in size
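Camptothecin absent (DMSO only). Human TDP1-complemented DT40 knockout cells, 400 cells/well, 37 °C for minimum 48 hr; ATP measured via CellTiter-Glo, 30 min dark incubation, luminescence.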
DT40 TDP1 CPT: qHTS for Inhibitors of human tyrosyl-DNA phosphodiesterase 1 (TDP1): qHTS in cells in presence of CPT; chicken DT40 Tdp1-/-;hTDP1 cells + 20 nM CPT, ATP luminescence, 48 h; Potency, µM (titrated, usually from 46.2 µM), most hits filed as inhibitors; actives 12% (n = 420,000); AID 686979, 2013; also: nearly all actives have a fitted effect of over 55% in size
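Chicken DT40 Tdp1-/- cells complemented with human TDP1, 400 cells/well, exposed to compounds plus 20 nM camptothecin for at least 48 h at 37 C; viability read as ATP content by CellTiter-Glo luminescence.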
HT1080-NT tox: qHTS for induction of synthetic lethality in tumor cells producing 2HG: qHTS for the HT-1080-NT fibrosarcoma cell line; Potency, µM (titrated, usually from 46.1 µM), most hits filed as cytotoxic; HT-1080-NT fibrosarcoma viability, CellTiter-Glo ATP luminescence, 48 h; AID 686970, 2013; actives 1.6% (n = 360,000);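 also: NT is the 2HG producing partner of a matched IDH1 knockdown line; nearly all actives have a fitted effect of over 55% in size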
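Viability of the 2HG-overproducing fibrosarcoma line after 48 hours of compound exposure at 37 degrees C was determined by luminescence with CellTiter-Glo, and concentration-effect curves were then fitted and categorized.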
uPA generation: qHTS for Inhibitors of Cell Surface uPA Generation | cell surface uPA generation assay, qHTS | Potency, µM (highest dose often 38.3 µM), actives largely listed as inhibitors | actives 0.31% (n = 330,000) | AID 540303, 2011; active = well fitted inhibition curve with a large enough effect; inconclusive = small, poorly fitted or top-dose-only effect; inactive = no such curve, though single readings can be large or run the other way; tested in mouse RAW 264.7 cells; also: nearly all actives have a fitted effect of over 55% in size
A number is an active result. An excerpt weighted towards active compounds, which were near 19% of everything screened. Unless noted, calls follow the shape of the dose curve; as a rule, active = well fitted curve in the direction sought with a large enough effect; inconclusive = small, poorly fitted or top-dose-only effect, or another doubt; inactive = no such curve, though single readings can be large; an effect the other way counts as inactive or inconclusive.

Results for CCn1c(SCc2nc3sc(C(=O)O)c(C)c3c(=O)[nH]2)nnc1-c1ccc(Cl)cc1 ?
IL-1B inflam inh: inactive; HT1080 IDH1KD tx: inactive; DT40 TDP1 no CPT: inactive; DT40 TDP1 CPT: inactive; HT1080-NT tox: inactive; uPA generation: inactive

What do the screens show for `CC(=O)Nc1ccc2[nH]c(C)cc(=O)c2c1`?
IL-1B inflam inh: inactive; HT1080 IDH1KD tx: inactive; DT40 TDP1 no CPT: inactive; DT40 TDP1 CPT: inactive; HT1080-NT tox: inactive; uPA generation: inactive

Results for Brc1cccc(Cn2c(-c3cncs3)nc3ccccc32)c1 ?
IL-1B inflam inh: inactive; HT1080 IDH1KD tx: inactive; DT40 TDP1 no CPT: inactive; DT40 TDP1 CPT: inconclusive; HT1080-NT tox: inactive; uPA generation: inactive

What do the screens show for `C[C@@H]1[C@H](c2ccccc2)OCCS(=O)(=O)N1Cc1cccc(Cl)c1`?
DT40 TDP1 no CPT: 13µM; DT40 TDP1 CPT: inconclusive

Results for CSc1ccccc1NC(=O)CN(C)C(=O)C1CCN(C(=O)Nc2ccccc2)CC1 ?
IL-1B inflam inh: inactive; HT1080 IDH1KD tx: inactive; DT40 TDP1 no CPT: inactive; DT40 TDP1 CPT: inactive; HT1080-NT tox: inactive; uPA generation: inactive

Results for Cc1ccc(N2C(=O)N(CC(=O)Nc3ccc(F)c(F)c3)C(=O)C2C)cc1 (stereo not given) ?
IL-1B inflam inh: inconclusive; HT1080 IDH1KD tx: inactive; DT40 TDP1 no CPT: inactive; DT40 TDP1 CPT: inconclusive; HT1080-NT tox: inactive; uPA generation: inactive

Results for O=C(NCCCN1CCCC1=O)c1ccc(NS(=O)(=O)c2ccccc2)cc1 ?
IL-1B inflam inh: inactive; HT1080 IDH1KD tx: inactive; DT40 TDP1 no CPT: inactive; DT40 TDP1 CPT: inactive; HT1080-NT tox: inactive; uPA generation: inactive

How did N=c1n(CCCOc2ccccc2Cl)c2ccccc2n1CC(N)=O do in these assays?
IL-1B inflam inh: -102; HT1080 IDH1KD tx: inconclusive; DT40 TDP1 no CPT: 21µM; DT40 TDP1 CPT: 18µM; HT1080-NT tox: inconclusive; uPA generation: inactive

How did COCCNC(=O)C1(C)CCCN(C(=O)c2ccc(OC)c(OC)c2)C1 (stereo not given) do in these assays?
IL-1B inflam inh: inactive; HT1080 IDH1KD tx: inactive; DT40 TDP1 no CPT: inactive; DT40 TDP1 CPT: inactive; HT1080-NT tox: inactive

How did O=C1NC[C@H](CCCCN2CCN(CCC3CCCCC3)C(=O)C2=O)N(CC2CCCCC2)C1=O do in these assays?
IL-1B inflam inh: inactive; HT1080 IDH1KD tx: inactive; DT40 TDP1 no CPT: inactive; DT40 TDP1 CPT: inactive; HT1080-NT tox: inactive

What do the screens show for `COc1ccccc1N1CCN(C(=O)CN(C)S(=O)(=O)c2ccc(C)cc2)CC1`?
IL-1B inflam inh: inactive; HT1080 IDH1KD tx: inactive; DT40 TDP1 no CPT: inconclusive; DT40 TDP1 CPT: inconclusive; HT1080-NT tox: inactive

What do the screens show for `CSc1ncc(Cl)c(C(=O)Nc2ccc(S(=O)(=O)Nc3nccc(C)n3)cc2)n1`?
IL-1B inflam inh: inactive; HT1080 IDH1KD tx: inconclusive; DT40 TDP1 no CPT: 10µM; DT40 TDP1 CPT: inconclusive; HT1080-NT tox: inconclusive; uPA generation: inactive

Results for Clc1cccc(/C=N/Nc2nc(Cl)nc3ccccc23)c1 ?
IL-1B inflam inh: inactive; HT1080 IDH1KD tx: inactive; DT40 TDP1 no CPT: inconclusive; DT40 TDP1 CPT: 23.1µM; HT1080-NT tox: inactive; uPA generation: inactive

Results for Nc1nc(NCc2ccco2)nc(Nc2ccc(F)cc2)c1[N+](=O)[O-] ?
IL-1B inflam inh: inactive; HT1080 IDH1KD tx: inactive; DT40 TDP1 no CPT: inactive; DT40 TDP1 CPT: inactive; HT1080-NT tox: inactive; uPA generation: inactive

How did Cn1c(=O)n(CCOc2ccccc2Cl)c2ccccc21 do in these assays?
IL-1B inflam inh: inactive; HT1080 IDH1KD tx: inactive; DT40 TDP1 no CPT: 5.8µM; DT40 TDP1 CPT: inactive; HT1080-NT tox: inactive; uPA generation: inactive

How did N#Cc1cc2c([nH]c1=S)CCCC2 do in these assays?
IL-1B inflam inh: inactive; HT1080 IDH1KD tx: inactive; DT40 TDP1 no CPT: inactive; DT40 TDP1 CPT: inactive; HT1080-NT tox: inactive; uPA generation: inactive

How did CCCOC(=O)C[N+](C)(C)CCOC1CC2CCC1(C)C2(C)C (stereo not given) do in these assays?
IL-1B inflam inh: inactive; HT1080 IDH1KD tx: inactive; DT40 TDP1 no CPT: 4.6µM; DT40 TDP1 CPT: 8.2µM; HT1080-NT tox: inactive; uPA generation: inactive

What do the screens show for `COc1ccc(N2CCN(C(=O)CCS(=O)(=O)c3ccc4c(c3)NC(=O)C(C)S4)CC2)cc1` (stereo not given)?
IL-1B inflam inh: inactive; HT1080 IDH1KD tx: inactive; DT40 TDP1 no CPT: 10µM; DT40 TDP1 CPT: inconclusive; HT1080-NT tox: inactive; uPA generation: inactive

How did C[C@@H]1CN([C@@H](C)CO)C(=O)CCCn2nncc2CO[C@H]1CN(C)S(=O)(=O)c1cccs1 do in these assays?
IL-1B inflam inh: inactive; HT1080 IDH1KD tx: inactive; DT40 TDP1 no CPT: inactive; DT40 TDP1 CPT: inactive; HT1080-NT tox: inactive

Results for CCCc1noc2c1/C(=N\O)CC(c1ccccc1)C2 (stereo not given) ?
IL-1B inflam inh: inactive; HT1080 IDH1KD tx: inactive; DT40 TDP1 no CPT: inconclusive; DT40 TDP1 CPT: inactive; HT1080-NT tox: inactive; uPA generation: inactive

How did CC(C)Nc1nc(NCCOc2ccccc2)c2sccc2n1 do in these assays?
IL-1B inflam inh: -72; HT1080 IDH1KD tx: 23µM; DT40 TDP1 no CPT: 9.2µM; DT40 TDP1 CPT: 21µM; HT1080-NT tox: 26µM

How did CCOc1ccc(N=Nc2c(C)noc2C)cc1 do in these assays?
IL-1B inflam inh: inactive; HT1080 IDH1KD tx: inactive; DT40 TDP1 no CPT: inactive; DT40 TDP1 CPT: inactive; HT1080-NT tox: inconclusive; uPA generation: inactive

What do the screens show for `CCc1cccc2sc(N3CCN(C(=O)c4ccc([N+](=O)[O-])o4)CC3)nc12`?
IL-1B inflam inh: -102.9; HT1080 IDH1KD tx: inconclusive; DT40 TDP1 no CPT: inconclusive; DT40 TDP1 CPT: inconclusive; HT1080-NT tox: inactive; uPA generation: 7.94µM

What do the screens show for `COc1ccccc1-c1noc2ncnc(Nc3ccc4c(c3)OCO4)c12`?
IL-1B inflam inh: inactive; HT1080 IDH1KD tx: inactive; DT40 TDP1 no CPT: inactive; DT40 TDP1 CPT: inactive; HT1080-NT tox: inactive; uPA generation: inactive

How did CCCCCCCCCc1nc2sc3c(c2c(=O)n1NC(=O)c1ccc([N+](=O)[O-])cc1)CC(C)(C)OC3 do in these assays?
IL-1B inflam inh: inactive; HT1080 IDH1KD tx: inconclusive; DT40 TDP1 no CPT: inconclusive; DT40 TDP1 CPT: inconclusive; HT1080-NT tox: inconclusive; uPA generation: inactive

Results for CNC(=O)Nc1cccc(-c2cc(-c3c(Cl)cccc3Cl)no2)c1 ?
IL-1B inflam inh: -79.1; HT1080 IDH1KD tx: inconclusive; DT40 TDP1 no CPT: inactive; DT40 TDP1 CPT: inactive; HT1080-NT tox: inactive; uPA generation: inactive
